Anthrax LF inh2 – anthrax lethal factor protease inhibition. inhibition, % at 10 µM. actives 0.12% (n = 360,000). multiplex microsphere protease cleavage assay, LF. P15917; also: plate controls were buffer without enzyme for full effect and enzyme alone for no effect
BoNT F protease – BoNT F light chain protease inhibition. Multiplex microsphere protease cleavage assay, flow cytometry. inhibition, % at 10 µM. actives 0.22% (n = 360,000); in the data active = inhibition above about 35%, passing the limit was not always enough; inconclusive = no clear call, values can overlap the other calls; also: plate controls were buffer without enzyme for full effect and enzyme alone for no effect
Bead autofluor – flagged as autofluorescent in microsphere protease counterscreen. AID 624483. fluorescence intensity (concentration not given with the values). actives 3.1% (n = 360,000). compound autofluorescence counterscreen, microsphere flow cytometry; active compounds read high; in the data active = fluorescence intensity above about 16000; inconclusive = no clear call, values can overlap the other calls
BJeLR viability – kills HRASV12-expressing BJeLR cells; BJeLR (HRASV12) viability, CellTiter-Glo ATP luminescence, 48 h; inhibition, % (no concentration beside the values); actives 0.17% (n = 300,000); in the data active = inhibition above about 50%; inconclusive = no clear call, values can overlap the other calls
BoNT-A LC inh2 – blocks Botulinum neurotoxin A light chain protease; multiplex microsphere protease substrate cleavage, flow cytometry; inhibition, % at 10 µM; actives 0.17% (n = 360,000); also: plate controls were buffer without enzyme for full effect and enzyme alone for no effect
* hit, by the source's call; ? = inconclusive; . = no result shown; ! = not active in a repeat. Compounds with a hit are over-represented: about 3.5% of the library has one in this group of screens. Rule as the data show it, unless noted: active = inhibition above about 30%; inconclusive = no clear call, values can overlap the other calls; inactive = below that.

SMILES | Anthrax LF inh2 | BoNT F protease | Bead autofluor | BJeLR viability | BoNT-A LC inh2
Cc1cccc(NC(=O)Cn2cc([N+](=O)[O-])cn2)n1 | -1 | 0 | 4350 | 3 | 0
Nc1c2ccccc2nc2ccccc12 | -5 | ? | 3899 | 89*! | 0
CCOC(=O)CSc1ncc(OC)c(=O)[nH]1 | 9 | 5 | 10007 | -3 | 0
COC(=O)Nc1nc2ccccc2[nH]1 | 3 | -11 | 3413 | . | 0
CC(=O)NC(=Cc1ccccc1)C(=O)N1CCCC1C(=O)O (stereo not drawn) | -4 | 4 | 3506 | . | 0
COCc1nnc(NC(=O)C2CC(=O)N(c3ccc(C)c(Cl)c3)C2)s1 (stereo not drawn) | -5 | -2 | 5340 | 3 | 0
CCCC(=O)Nc1ccc(OCC(=O)OC)cc1 | -1 | -30 | 3063 | 1 | 0
O=C(COC(=O)c1ccc2ccccc2n1)Nc1ncc(C(F)(F)F)cc1Cl | 3 | 2 | 22793* | -2 | -1
Clc1ccc(OCCCc2nc(-c3cccnc3)no2)c(Cl)c1 | -1 | 4 | 21481* | 6 | 6
Cc1nc2cc(Oc3nc(NCCN(C)C)nc4ccsc34)ccc2s1 | -5 | -9 | 3857 | . | 0
N#CC(C#N)=C1C=C2C=C(N3CCOCC3)CCC2CC1 (stereo not drawn) | -2 | 12 | 26074* | 0 | -11
CC(C)Oc1ccc(C(=O)NCc2cccs2)cc1 | 0 | -2 | 23288* | -2 | ?
COc1ccc(C2SCC(=O)Nc3c2c(=O)[nH]n3C2CCCCCC2)cc1OC (stereo not drawn) | -9 | 3 | 18575* | -3 | ?
CC(C)CNC(=S)NNC(=O)c1ccc(OC(F)F)cc1 | 0 | 0 | 23366* | -2 | 0
COc1ccc(/C=N/NC(=O)C2CCN(c3ncc(C(F)(F)F)cc3Cl)CC2)cc1 | -2 | -1 | 22271* | 2 | ?
O=C1Nc2ccccc2N=C(c2ccc3c(c2)OCO3)C1N(C(=O)c1ccc2ccccc2c1)C1CC1 (stereo not drawn) | -10 | -15 | 5586 | . | -1
CCn1c(NCc2ccccn2)nc2c1c(=O)n(C)c(=O)n2C | 1 | -1 | 16824* | 1 | -1
Cc1cc(=O)[nH]c(SCCOc2ccc(OC(C)C)cc2)n1 | 5 | -14 | 4312 | 7 | 0
Cc1ccc(-c2csc3ncnc(Sc4nnc(CN5CCCCCC5=O)o4)c23)cc1 | -4 | -1 | 16668* | -2 | 0
COc1ccc(CCC(=O)Nc2nnc(C(F)(F)F)s2)cc1 | 9 | -1 | 6148 | -5 | 0
COc1ccc(-c2nc3oc4cc(OC)ccc4c(=O)c3c(=O)n2Cc2ccco2)cc1 | -1 | -1 | 20811* | 6 | 0
O=C(CCn1nnc2ccccc21)Nc1nnc(-c2ccccc2F)s1 | 2 | 4 | 22751* | -13 | 2
COc1cccc(C(=O)CN(C(=O)c2ccc(Cl)c(Cl)c2)N2C(=O)c3ccccc3C2=O)c1 | 1 | -7 | 16849* | -3 | ?
CCCNC(=O)C1(C)CCN(C(=O)c2oc3ccccc3c2C)C1 (stereo not drawn) | -2 | 3 | 3839 | . | 0
O=S(=O)(c1ccc(-c2nc3ccccc3s2)cc1)N1CCCC1 | -5 | -2 | 11222 | 2 | 0
SMILES | Anthrax LF inh2 | BoNT F protease | Bead autofluor | BJeLR viability | BoNT-A LC inh2
CN1CCN(C(=O)C2CCCN(S(=O)(=O)c3ccc(F)cc3)C2)CC1 (stereo not drawn) | -5 | 4 | 5355 | -5 | -1
O=CNCCCc1nc2ccccc2n1Cc1cccc2ccccc12 | -16 | 2 | 20866* | -7 | ?
CCN(CC)C(=O)CSc1nc(-c2cccs2)cc(-c2cccs2)c1C#N | 2 | -4 | 3793 | -4 | 13
COc1ccccc1C1Nc2ccccc2NC2=C1C(=O)CC(C)(C)C2 (stereo not drawn) | 3 | 37* | 3659 | -5 | -1
CCOc1ccc(NCC(=O)Nc2ccc(Cl)cc2C)cc1 | -11 | -21 | 19405* | -5 | 1
O=C(NCCc1ccccc1)C1Cc2c(-c3ccc(Cl)cc3)ccnc2O1 (stereo not drawn) | 2 | 0 | 3824 | . | 0
COc1ccc(NC(=O)c2sc(=O)n(Cc3ccccc3C#N)c2C)cc1OC | -12 | -11 | 5434 | . | -1
CN(C)/C=N/c1ncc(C(=O)c2ccc3ccccc3c2)s1 | 4 | 2 | 23850* | 0 | 1
O=C(NCCCN1CCCC1)c1ccc(CS(=O)(=O)c2ccc(Br)cc2)o1 | -11 | -7 | 6417 | 3 | -1
O=C(O)C1CC(=O)N(c2ccc(OCc3ccc(Br)cc3)cc2)C1 (stereo not drawn) | 18 | -3 | 3344 | -3 | 0
Cc1ccc(NC(=O)CSc2nc(N)cc(=O)[nH]2)cc1Cl | -17 | -32 | 4128 | 5 | -14
CCN1C(=O)C2(C(C#N)=C(N)Oc3n[nH]c(-c4ccccc4)c32)c2ccccc21 (stereo not drawn) | -1 | 0 | 16247* | -11 | 0
CCN(CC)CCCn1c(=S)[nH]c2cc(OC)c(OC)cc2c1=O | -1 | -8 | 22782* | 6 | ?
CCN1CCCC1CN=Cc1c(O)n(-c2ccccc2)c(=O)c2ccccc12 (stereo not drawn) | 4 | 4 | 27436* | 1 | ?
Cc1ccc(-n2ncc(C(=O)N3CCc4ccccc4C3)c2NC(=O)c2ccco2)cc1C | -2 | 1 | 23443* | 11 | 1
C=CCn1cccc(C(=O)Nc2ccc(F)cc2)c1=O | 5 | -11 | 3705 | 3 | -2
O=C(O)/C=C/c1ccc([N+](=O)[O-])o1 | -4 | -4 | 2887 | 1 | 1
Cc1cc(C(=O)CSc2nnc(-c3ccccc3F)o2)c(C)n1Cc1cccs1 | -1 | 0 | 20558* | 4 | 0
C=CCC(NCc1ccccc1)c1ccc(C)o1 (stereo not drawn) | -3 | ? | ? | -6 | -1
CCOC(=O)/C(=C/C=C1\Sc2cc(C)c(C)cc2N1CC)C(C)=O | 23 | 20 | 16482* | -4 | 40*
CCC(Sc1nc(C)cc(=O)[nH]1)C(=O)Nc1nc(-c2ccccc2)cs1 (stereo not drawn) | -2 | -3 | 22493* | . | -1
CCCCOc1nc(N)nc(-c2ccccc2)n1 | 0 | -3 | 22127* | -1 | 0
COc1cccc2c1OC[C@@H](CO)[C@H]2N(C)C(=O)Nc1ccc(Cl)cc1Cl | -1 | -10 | 17819* | 0 | -7
COc1cccc(S(=O)(=O)Nc2ccc(C(=O)N3CCN(C(=O)c4ccco4)CC3)cc2)c1 | -9 | 5 | 18332* | 2 | 5
Cc1cc(NC(=O)CSc2nnc(-c3cccnc3)n2N)no1 | 3 | 1 | 6034 | -1 | 1
Cc1ccc(C2CC2c2n[nH]c(=S)n2-c2ccc(C)cc2)cc1 (stereo not drawn) | -3 | -2 | 24709* | 0 | ?
O=C(Cn1cnc2c(nnn2Cc2ccc(F)cc2)c1=O)NC1CCCC1 | 0 | 4 | 22114* | . | 3
CC(=O)c1cccc(Nc2ccc(C#N)cc2)c1 | 4 | 5 | 5860 | . | 1
CNC(=O)COC(=O)c1ccc(NS(=O)(=O)c2ccc3c(c2)OCCO3)cc1 | 0 | 43* | 3442 | -8 | 5
